# Data from the supplement of paper PMC8728848.
# The sample as a whole holds a higher share of the strongest signals than the screen did.
# B1: pilr alpha (protein)
# chain: MLYGVTQPKHLSASMGGSVEIPFSFYYPWELATAPDVRISWRRGHFHRQSFYSTRPPSIHKDYVNRLFLNWTEGQKSGFLRISNLQKQDQSVYFCRVELDTRSSGRQQWQSIEGTKLSIT
# How the values were obtained:
# Assay in all cases: glycan array binding signal (z-score within array); higher = stronger binding
# Settings in all cases: glycan notation: IUPAC condensed, linker removed
# [1] = target: Fuc(a1-2)Gal(b1-4)GlcNAc(b1-2)Man(a1-3)[Fuc(a1-2)Gal(b1-4)GlcNAc(b1-2)Man(a1-6)]Man(b1-4)GlcNAc(b1-4)[Fuc(a1-6)]GlcNAc
# Outline: (§1)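 Glycan array binding is given as a within-array Z-score, which can be read as non-binding when negative. The arrays, 3228 of them, came from the Consortium for Functional Glycomics database and were retained only where the protein sequence was available. Z-scores were averaged across arrays of the same protein sequence at different concentrations or buffers and across linkers.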
# [2] = target: Fuc(a1-2)[GalNAc(a1-3)]Gal(b1-3)GlcNAc(b1-3)GalNAc
# Outline: as §1
# [3] = target: Fuc(a1-2)[GalNAc(a1-3)]Gal(b1-4)[Fuc(a1-3)]GlcNAc(b1-3)GalNAc
# Outline: as §1
# [4] = target: Fuc(a1-3)[Gal(b1-4)]GlcNAc(b1-2)Man(a1-3)[Fuc(a1-3)[Gal(b1-4)]GlcNAc(b1-2)Man(a1-6)]Man(b1-4)GlcNAc(b1-4)GlcNAc
# Outline: as §1
# [5] = target: Gal(a1-3)Gal(b1-3)GlcNAc
# Outline: as §1
# [6] = target: Gal(a1-3)Gal(b1-3)GlcNAc(b1-2)Man(a1-3)[Gal(a1-3)Gal(b1-3)GlcNAc(b1-2)Man(a1-6)]Man(b1-4)GlcNAc(b1-4)GlcNAc
# Outline: as §1
# [7] = target: Gal(a1-3)Gal(b1-4)[Fuc(a1-3)]GlcNAc(b1-2)Man(a1-3)[Gal(a1-3)Gal(b1-4)[Fuc(a1-3)]GlcNAc(b1-2)Man(a1-6)]Man(b1-4)GlcNAc(b1-4)GlcNAc
# Outline: as §1
# [8] = target: Gal(a1-3)GalNAc
# Outline: as §1
# [9] = target: Gal(a1-3)[Gal(a1-4)]Gal(b1-4)GlcNAc
# Outline: as §1
# [10] = target: Gal(a1-4)Gal(b1-4)Glc
# Outline: as §1
# [11] = target: Gal(a1-4)Gal(b1-4)GlcNAc(b1-3)Gal(b1-4)Glc
# Outline: as §1
# [12] = target: Gal(b1-3)GalNAc(b1-4)Gal(b1-4)Glc
# Outline: as §1
# [13] = target: Gal(b1-3)GlcNAc(b1-3)Gal(b1-3)GlcNAc
# Outline: as §1
# [14] = target: Gal(b1-3)GlcNAc(b1-3)Gal(b1-4)[Fuc(a1-3)]GlcNAc(b1-6)[Gal(b1-3)GlcNAc(b1-3)]Gal(b1-4)Glc
# Outline: as §1
# [15] = target: Gal(b1-3)GlcNAc6S
# Outline: as §1
# [16] = target: Gal(b1-3)[Fuc(a1-4)]GlcNAc(b1-6)GalNAc
# Outline: as §1
# [17] = target: Gal(b1-4)GlcNAc
# Outline: as §1
# [18] = target: Gal(b1-4)GlcNAc(b1-3)Gal(b1-4)GlcNAc(b1-3)Gal(b1-4)GlcNAc(b1-3)Gal(b1-4)GlcNAc(b1-2)[Gal(b1-4)GlcNAc(b1-3)Gal(b1-4)GlcNAc(b1-3)Gal(b1-4)GlcNAc(b1-3)Gal(b1-4)GlcNAc(b1-6)]Man(a1-6)[Gal(b1-4)GlcNAc(b1-3)Gal(b1-4)GlcNAc(b1-3)Gal(b1-4)GlcNAc(b1-3)Gal(b1-4)GlcNAc(b1-2)Man(a1-3)]Man(b1-4)GlcNAc(b1-4)[Fuc(a1-6)]GlcNAc
# Outline: as §1
# [19] = target: GalNAc(a1-3)Gal
# Outline: as §1
# [20] = target: GalNAc(b1-3)Gal(a1-4)Gal(b1-4)GlcNAc
# Outline: as §1
# [21] = target: GalNAc(b1-3)Gal(a1-6)Gal(b1-4)Glc
# Outline: as §1
# [22] = target: GalNAc(b1-4)GlcNAc
# Outline: as §1
# [23] = target: GalNAc(b1-6)GalNAc
# Outline: as §1
# [24] = target: Glc(a1-6)Glc(a1-6)Glc
# Outline: as §1
# [25] = target: GlcNAc(a1-4)Gal(b1-4)GlcNAc(b1-3)Gal(b1-4)[Fuc(a1-3)]GlcNAc(b1-3)Gal(b1-4)[Fuc(a1-3)]GlcNAc
# Outline: as §1
# [26] = target: GlcNAc(b1-3)Gal(b1-4)GlcNAc
# Outline: as §1
# [27] = target: GlcNAc(b1-3)Gal(b1-4)GlcNAc(b1-2)Man(a1-3)[GlcNAc(b1-3)Gal(b1-4)GlcNAc(b1-2)Man(a1-6)]Man(b1-4)GlcNAc(b1-4)GlcNAc
# Outline: as §1
# [28] = target: GlcNAc(b1-3)Gal(b1-4)GlcNAc(b1-2)[GlcNAc(b1-3)Gal(b1-4)GlcNAc(b1-6)]Man(a1-6)[GlcNAc(b1-3)Gal(b1-4)GlcNAc(b1-2)Man(a1-3)]Man(b1-4)GlcNAc(b1-4)GlcNAc
# Outline: as §1
# [29] = target: GlcNAc(b1-3)Gal(b1-4)GlcNAc(b1-3)Gal(b1-4)GlcNAc(b1-2)Man(a1-3)[GlcNAc(b1-3)Gal(b1-4)GlcNAc(b1-3)Gal(b1-4)GlcNAc(b1-2)Man(a1-6)]Man(b1-4)GlcNAc(b1-4)GlcNAc
# Outline: as §1
# [30] = target: Man(a1-2)Man(a1-6)[Man(a1-3)]Man(a1-6)[Man(a1-2)Man(a1-2)Man(a1-3)]Man(b1-4)GlcNAc(b1-4)GlcNAc
# Outline: as §1
binder,measurement,setting,value
B1,glycan array binding signal (z-score),[1],0.117
same,glycan array binding signal (z-score),[2],-0.147
same,glycan array binding signal (z-score),[3],6.68
same,glycan array binding signal (z-score),[4],-1.03
same,glycan array binding signal (z-score),[5],0.373
same,glycan array binding signal (z-score),[6],-0.319
same,glycan array binding signal (z-score),[7],-0.503
same,glycan array binding signal (z-score),[8],2.27
same,glycan array binding signal (z-score),[9],7.86
same,glycan array binding signal (z-score),[10],1.77
same,glycan array binding signal (z-score),[11],-0.604
same,glycan array binding signal (z-score),[12],2.46
same,glycan array binding signal (z-score),[13],-0.764
same,glycan array binding signal (z-score),[14],0.008
same,glycan array binding signal (z-score),[15],-0.425
same,glycan array binding signal (z-score),[16],-0.479
same,glycan array binding signal (z-score),[17],-0.271
same,glycan array binding signal (z-score),[18],2.72
same,glycan array binding signal (z-score),[19],0.654
same,glycan array binding signal (z-score),[20],2.72
same,glycan array binding signal (z-score),[21],-0.342
same,glycan array binding signal (z-score),[22],8.03
same,glycan array binding signal (z-score),[23],0.632
same,glycan array binding signal (z-score),[24],-0.27
same,glycan array binding signal (z-score),[25],0.876
same,glycan array binding signal (z-score),[26],-0.07
same,glycan array binding signal (z-score),[27],0.049
same,glycan array binding signal (z-score),[28],1.61
same,glycan array binding signal (z-score),[29],1.68
same,glycan array binding signal (z-score),[30],-0.021
